Results as given in PubChem BioAssay AID1159580 (chemical genetic matrix, 2015).
Hit rate of the full screen: of about 5,500 compounds, about 2,000 (36%) were called active. Inconclusive results (about 18%) are left out. Rule as the data show it: active = normalized growth mostly below about 0.91 (no sharp cut-off); inconclusive = no clear call, values can overlap the other calls; inactive = mostly above about 0.92. Some of the results follow.

Assay: chemical genetic growth profiling, strain panel (AID 1159580);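 also: tested at 20 µM; growth read once vehicle control cultures reached saturation at 30 °C; 1 = growth at the plate median or of vehicle wells; lower values mean less growth of the strain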
Details: S. cerevisiae deletion strains, growth OD

Measured: normalized growth

COC(=O)Nc1nc2ccc(C(=O)c3cccs3)cc2[nH]1
active: locus YAL040C, strain CLN3, stronger effect = lower value 0.635 | locus YNL128W, strain TEP1, stronger effect = lower value 0.73 | locus YNL153C, strain GIM3, stronger effect = lower value 0.124 | locus YNL175C, strain NOP13, stronger effect = lower value 0.715 | locus YNL197C, strain WHI3, stronger effect = lower value 0.429 | locus YNL224C, strain SQS1, stronger effect = lower value 0.605 | locus YOR083W, strain WHI5 (second series), stronger effect = lower value 0.442
inactive: locus YAL013W, strain DEP1, stronger effect = lower value 1.03 | locus YCL061C, strain MRC1 (second series), stronger effect = lower value 1.01 | locus YDR150W, strain NUM1, stronger effect = lower value 0.994 | locus YDR363W, strain ESC2, stronger effect = lower value 1.03 | locus YER002W, strain NOP16, stronger effect = lower value 1.01 | locus YGR229C, strain SMI1, stronger effect = lower value 1.03 | locus YJR075W, strain HOC1, stronger effect = lower value 1.04 | locus YMR307W, strain GAS1, stronger effect = lower value 1.01
